# Screening results: PubChem, National Center for Advancing Translational Sciences (NCATS)
# Pol eta inh-1: inhibitors of human DNA polymerase eta | Q9Y253 | recombinant Pol eta, fluorescent DNA replication assay | Potency, µM (titrated, usually from 114 µM), for inactives: top-dose activity change, negative = inhibition, usual class: inhibitors | 1.2% of 390,000 active; also: potency is read from the fitted curve at half-maximal effect; % is scaled to controls: 0 for no effect and ±100 for the full control effect
#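 Pol eta at 10 nM preincubated with compounds 15 min at room temperature; reaction started with fluorescent substrate (50 nM final) and read kinetically at 0 and 10 min.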
# Pol iota inh: blocks human DNA polymerase iota activity; AID 588590; Pol iota fluorescent replication assay, 10 min; 1% of 390,000 active; Q9UNA4; Potency, µM (series often up to 115 µM), inactives show top-dose activity, negative = inhibition, usual class: inhibitors; also: potency is read from the fitted curve at half-maximal effect
#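 Fluorescent replication assay read twice, at 0 min and 10 min after adding 50 nM (final) substrate. Enzyme (10 nM) and compounds were first incubated 15 min at room temperature; enzyme-free buffer wells were negative controls.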
# Pol kappa inh-1: DNA polymerase kappa (human) inhibition. purified Pol kappa, fluorescent DNA synthesis assay, 10 min. Q9UBT6. Potency, µM (titrated, usually from 107 µM), for the others: at the top dose activity, negative = inhibition, actives largely listed as inhibitors. 0.53% of 400,000 active; also: potency is read from the fitted curve at half-maximal effect; % is scaled to controls: 0 for no effect and ±100 for the full control effect
#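 Pol kappa 10 nM + cpd, 15 min RT; start w/ substrate 50 nM final; fluorescence kinetic read, 0 and 10 min. Neg ctrl: buffer, no enzyme.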
# WRN inhibitor: inhibitors of human WRN helicase; Q14191; WRN helicase unwinding, fluorescent forked duplex, kinetic; Potency, µM (top dose mostly 114 µM), for inactives: top-dose activity change, negative = inhibition, actives largely listed as inhibitors; 0.46% of 360,000 active; AID 651768; also: potency is read from the fitted curve at half-maximal effect; % is scaled to controls: 0 for no effect and ±100 for the full control effect; nearly all actives have a fitted effect of over 55% in size
#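 WRN at 20 nM final was preincubated with compound for 15 min at room temperature; reaction started with 100 nM forked duplex oligonucleotide carrying fluorophore and quencher plus 2 mM ATP (final). Unwinding followed kinetically by red fluorescence (ex 525/em 598 nm).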
# Pol beta inh-1: DNA polymerase beta (human) inhibition; Pol beta primer extension/strand displacement, fluorescence kinetic; Potency, µM (series often up to 114 µM), inactives show at the highest dose activity change, negative = inhibition, actives largely listed as inhibitors; 1.3% of 340,000 active; AID 485314; also: potency is read from the fitted curve at half-maximal effect; % is scaled to controls: 0 for no effect and ±100 for the full control effect
#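 Pol beta (10 nM) was preincubated with compound for 15 min at room temperature. The reaction was then started with 50 nM substrate and read immediately and after a further 10 min at room temperature.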
# PI5P4K alpha inh: inhibitors of human PI5P4K alpha | P48426 | PI5P4Kalpha enzyme, ADP-Glo luminescence, 60 min; active compounds read low | max response, % | 1.2% of 330,000 active; active = max response of -50% or lower; inconclusive = between -30% and -50%; inactive = -30% or higher; also: value at the top dose of about 77 µM; % is scaled to controls: 0 for no effect and ±100 for the full control effect
# Target sequence (P48426 whole entry, looked up): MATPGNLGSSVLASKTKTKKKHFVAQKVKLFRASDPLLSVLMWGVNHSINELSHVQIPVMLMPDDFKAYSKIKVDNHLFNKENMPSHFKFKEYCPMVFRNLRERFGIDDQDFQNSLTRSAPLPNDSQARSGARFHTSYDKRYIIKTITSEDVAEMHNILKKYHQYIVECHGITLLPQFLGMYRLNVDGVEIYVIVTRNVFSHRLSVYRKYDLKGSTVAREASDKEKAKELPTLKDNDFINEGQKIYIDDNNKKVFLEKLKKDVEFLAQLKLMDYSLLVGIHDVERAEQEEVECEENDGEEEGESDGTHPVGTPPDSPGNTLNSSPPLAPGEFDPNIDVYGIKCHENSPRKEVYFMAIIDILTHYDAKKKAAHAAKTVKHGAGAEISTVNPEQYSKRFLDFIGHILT
#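 ADP-Glo luminescence end-point after a 60 min room-temperature kinase reaction. PI5P4Kalpha and substrate in HEPES pH 7.4 buffer with EGTA, 0.1% CHAPS and 5% DMSO; ATP at 5 microM final.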
# Pol beta inh-2: Validate hits inhibiting human DNA polymerase beta; shares compounds with Pol beta inh-1; Potency, µM, most hits filed as inhibitors; 87% of 250 active; Pol beta primer extension/strand displacement, fluorescence kinetic; AID 540280; calls by dose curve; also: potency is read from the fitted curve at half-maximal effect
# Klenow inh: inhibits Klenow fragment polymerase in counter-screen; 250 tested, under 10 active; Klenow exo- polymerase counter-screen, fluorescent DNA substrate; shares compounds with Pol beta inh-1; activity change, negative = inhibition, % at 57.1 µM
# HIV RT inh: HIV-1 RT inhibition, pol beta selectivity check | shares compounds with Pol beta inh-1 | HIV-1 RT polymerase activity, counter-screen | activity % (negative = inhibition, positive = activation), % at 57.1 µM | 250 tested, under 10 active
# POLB valid: DNA polymerase beta inhibition, radiolabeled validation | shares compounds with Pol beta inh-1 | 91% of 110 active | inhibition, % at 10 µM | radiolabeled primer extension gel assay, phosphorimager;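 active = inhibition at 10 µM of 30% or more; inconclusive = no clear call, values can overlap the other calls; inactive = inhibition at 10 µM under 30%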
# TbPGK inh: blocks T. brucei phosphoglycerate kinase. shares compounds with Pol kappa inh-1. TbPGK coupled GAPDH assay, Kinase-Glo luminescence. Potency, µM (titrated, usually from 57.5 µM), without a hit: top-dose activity change, negative = inhibition, actives largely listed as inhibitors. 79% of 500 active; also: potency is read from the fitted curve at half-maximal effect; % is scaled to controls: 0 for no effect and ±100 for the full control effect; nearly all actives have a fitted effect of over 65% in size
# POLI cherry-pick: Human Pol iota inhibitor confirmatory assay. 77% of 1,500 active. Pol iota primer extension, TAMRA/BHQ fluorescence. Potency, µM, actives largely listed as inhibitors. shares compounds with Pol kappa inh-1; also: potency is read from the fitted curve at half-maximal effect
# Pol kappa inh-2: confirmation of human DNA polymerase kappa inhibitors; shares compounds with Pol eta inh-1; purified Pol-kappa, fluorescent strand-displacement substrate; Potency, µM, usual class: inhibitors; 76% of 920 active; AID 720501; also: potency is read from the fitted curve at half-maximal effect
# Pol eta inh-2: confirmation of human DNA polymerase eta inhibitors | 64% of 2,600 active | Potency, µM, usual class: inhibitors | AID 720502 | Pol eta primer extension, TAMRA/BHQ fluorescence, 10 min | shares compounds with Pol eta inh-1; also: potency is read from the fitted curve at half-maximal effect
# The depositor's hits bear a star; ? = inconclusive; nt = not tested or not shown; [ ] = remark or other dose. Only some compounds are listed: those with a hit (about 2.8% of all), similar ones and a draw of the others. Unless noted, calls follow the shape of the dose curve; as a rule, active = well fitted curve in the direction sought with a large enough effect; inconclusive = small, poorly fitted or top-dose-only effect, or another doubt; inactive = no such curve, though single readings can be large; an effect the other way counts as inactive or inconclusive.
SMILES,Pol eta inh-1,Pol iota inh,Pol kappa inh-1,WRN inhibitor,Pol beta inh-1,PI5P4K alpha inh,Pol beta inh-2,Klenow inh,HIV RT inh,POLI cherry-pick,Pol eta inh-2,others
c1coc(-c2nnc3sc(Cc4cccs4)nn23)c1,28.2µM*,7.94µM*,20µM*,44.7µM*,12.6µM*,nt,22.4*,-10.1,38.2,?,?,POLB valid=35.6*
O=C(c1c[nH]c2ccc(S(=O)(=O)Nc3ccccc3F)cc2c1=O)N1CCCCCC1,-0.2%,?,-15.4%,nt,16.5%,nt,nt,nt,nt,nt,nt,
Cc1ccc(-n2cccc2/C=C2/C(=N)N3C(=NC2=O)SN=C3S(C)(=O)=O)cc1,31.6µM*,17.8µM*,?,?,15.8µM*,-67.0*,15.8*,-23.8,19.0,84.4*,67.5*,
O=C(CSc1ccccn1)Nc1ccc2c(c1)C(=O)c1ccccc1C2=O,?,2.8%,-23.9%,39.8µM*,8.91µM*,-21.1,11.2*,-25.6,23.7,53.2*,60.1*,Pol kappa inh-2=59.7*
N#Cc1ncccc1CCc1cccc(Cl)c1,-21.2%,32.1%,-2.6%,-4.7%,nt,2.1,nt,nt,nt,nt,nt,
Cc1ccc(-c2cc(-c3ccco3)c(C#N)c(=O)[nH]2)cc1,28.2µM*,?,?,31.6µM*,11.2µM*,-17.3,22.4*,-27.6,-4.5,21.2*,15.1*,POLB valid=96.4*
CC1=C(/C=C/C(C)=C\C=C\C(C)=C\C=C\C=C(C)\C=C\C=C(C)\C=C\C2=C(C)C[C@@H](O)CC2(C)C)C(C)(C)C[C@H](O)C1,nt,nt,-7.3%[19.4 µM],nt,nt,nt,nt,nt,nt,nt,nt,
Cc1ccc(C(=O)Nc2sc3c(c2C(=O)O)CCCC3)o1,-12.6%,9.8%,4.2%,-0.8%,-11.1%,2.8,nt,nt,nt,nt,nt,
FC(F)(F)c1cccc(NC(=S)Nc2cccc(NC(=S)Nc3cccc(C(F)(F)F)c3)n2)c1,-8.2%,30.9%,-10.0%,-16.2%,-10.2%,-10.8,nt,nt,nt,nt,nt,
CCc1ccc(-n2cccc2/C=C2/C(=N)N3C(=NC2=O)SN=C3S(C)(=O)=O)cc1,20µM*,?,79.4µM*,-11.9%[11.6 µM],6.31µM*,-61.3*,31.6*,-30.1,?,?,47.8*,POLB valid=73.0*;Pol kappa inh-2=67*
C(=C\c1c[nH]c2ccccc12)/c1ccc2ccccc2n1,nt,10.3%,-15.5%,nt,nt,nt,nt,nt,nt,nt,nt,
CCC1=NN2C(=N)/C(=C\c3ccc(OCc4cc(=O)n5nc(CC)sc5n4)c(OC)c3)C(=O)N=C2S1,8.91µM*,?,31.6µM*,-31.6%[11.6 µM],4.47µM*,-71.1*,nt,nt,nt,18.9*,16.9*,
CCN(CC)c1ccc(NC(=O)CCS(=O)(=O)c2ccc(Br)cc2)c(C)c1,14.1µM*,39.8µM*,?,?,7.08µM*,-9.2,10*,-23.9,?,47.4*,16.9*,TbPGK inh=10.3µM*;Pol kappa inh-2=7.52*
O=C1CC(=O)N(Cc2cccs2)C(=O)N1,-7.4%,-4.4%,1.0%,-0.4%,7.7%,?,nt,nt,nt,nt,nt,
CCN(CC)C(=O)CSc1nc(-c2ccccc2F)nc2c1Cc1c(CO)cnc(C)c1O2,-4.4%,-2.9%,1.2%,nt,-17.1%,nt,nt,nt,nt,nt,nt,
Cc1cccc2c1NC(=O)C2=O,8.91µM*,8.91µM*,50.1µM*,28.2µM*,nt,-17.3,nt,nt,nt,42.3*,16.9*,Pol kappa inh-2=15*
Cc1nn(C)c2c1c(C(F)(F)F)cc(=O)n2C(C)C(=O)NCCc1ccccc1 (stereo unspecified),-3.6%,-14.7%,-10.9%,nt,4.7%,nt,nt,nt,nt,nt,nt,
CC1CCC2(CC1)NC(=O)N(CC(=O)Nc1sc3c(c1C(N)=O)CCC3)C2=O (stereo unspecified),17.8µM*,11.2µM*,?,50.1µM*,5.01µM*,-86.8*,20*,-10.6,?,37.7*,19*,POLB valid=99.7*
COc1ccccc1NC(=O)c1cnn(-c2ccccc2)c1-n1cccc1,-8.0%,20.1%,-15.9%,nt,-0.5%,nt,nt,nt,nt,nt,nt,
O=c1cc2c(=O)oc3cc(O)c(O)oc3c2c(O)c1O,0.708µM*,1.12µM*,2.82µM*,?,0.355µM*,-74.8*,nt,nt,nt,1.06*,1.2*,TbPGK inh=?;Pol kappa inh-2=0.947*
Nc1cccc2c(O)cc(S(=O)(=O)O)cc12,2.82µM*,3.16µM*,8.91µM*,?,nt,-88.5*,nt,nt,nt,6.7*,6.01*,TbPGK inh=5.17µM*;Pol kappa inh-2=2.67*
COc1ccccc1Cc1c(-c2ccc(C#N)cc2)nc2c3ccccc3ccn12,nt,nt,nt,-18.3%,nt,1.9,nt,nt,nt,nt,nt,
CCOc1ccc(CCNS(=O)(=O)c2ccc3c(c2)NC(=O)CO3)cc1OCC,5.8%,-6.7%,-1.9%,7.6%,0.0%,-8.6,nt,nt,nt,nt,nt,
O=C1N=c2ccccc2=C1c1sc(Nc2ccc(O)cc2)nc1O,31.6µM*,8.91µM*,35.5µM*,?,20µM*,-65.3*,7.94*,-37.8,6.0,47.4*,?,Pol kappa inh-2=16.8*
COc1ccc(-c2nnc(Nc3ccc(S(=O)(=O)Nc4nccs4)cc3)c3ccccc23)cc1,31.6µM*,20µM*,50.1µM*,50.1µM*,1.78µM*,-23.8,7.94*,-20.5,26.3,?,42.6*,Pol kappa inh-2=33.6*
